This is a sample that favours compounds with a hit; in the whole collection about 13% have one here.
Lassa entry inh – Lassa virus entry inhibition. Lassa virus pseudotype entry inhibition, cell reporter. Potency, µM (highest dose often 37.9 µM), for the others: top-dose activity change, negative = inhibition, most hits filed as inhibitors. 300,000 compounds, 1.2% hits. AID 540256; calls by dose curve; tested in HEK293 cells; further: potency means the concentration at half of the fitted maximal effect; on the % scale 0 is the no-effect control and ±100 the full control effect; nearly all actives have a fitted effect of over 50% in size
FMDV inh – foot and mouth disease virus antiviral activity | FMDV antiviral cell-based qHTS | Potency, µM (doses to about 57.9 µM), inactives show at the top dose activity change, negative = inhibition, usual class: inhibitors | 410,000 compounds, 1.2% hits | AID 1159524; calls by dose curve; tested in HEK293T cells; further: read-out not given here; potency means the concentration at half of the fitted maximal effect; on the % scale 0 is the no-effect control and ±100 the full control effect; nearly all actives have a fitted effect of over 45% in size
HCV inhibitor – HCV inhibition; 340,000 compounds, 3.4% hits; Potency, µM (doses to about 41.8 µM), for inactives: top-dose activity change, negative = inhibition, most hits filed as inhibitors; AID 651820; Huh7.5.1 HCVcc-Cre infection, luciferase reporter, 44 h; active means well fitted inhibition curve with a large enough effect; inconclusive means small, poorly fitted or top-dose-only effect, or another doubt; inactive means no such curve, though single readings can be large or run the other way; further: potency means the concentration at half of the fitted maximal effect; on the % scale 0 is the no-effect control and ±100 the full control effect
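Whole-lifecycle infectious HCVcc-Cre system; cells 1,000/well, compound then virus (~0.5 moi) added 4 h after plating, 44 h culture. Luciferase read 15 sec following 15 min substrate incubation, room temp.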
Shiga inhibitor – Shiga toxin inhibition. 290,000 compounds, 9.2% hits. inhibition, % at 38.7 µM. Vero cells, Shiga toxin protein synthesis inhibition reporter; in the data active means inhibition mostly above about 28%, no sharp cut-off; inactive means mostly below about 43%; further: 0% is about no effect
Marburg entry inh – Marburg virus entry inhibition | AID 540276 | 300,000 compounds, 1.8% hits | Potency, µM (highest dose often 37.8 µM), for inactives: top-dose activity change, negative = inhibition, actives largely listed as inhibitors | Marburg virus pseudotyped entry inhibition, cell reporter; calls by dose curve; tested in HEK293 cells; further: potency means the concentration at half of the fitted maximal effect; on the % scale 0 is the no-effect control and ±100 the full control effect
CHX counter – counter-screen for Shiga toxin inhibitors: cycloheximide protein synthesis inhibition; cell reporter, cycloheximide protein synthesis inhibition counterscreen; max response, %; AID 2314; 300,000 compounds, 12% hits; in the data active means max response mostly above about 13%, no sharp cut-off; inactive means mostly below about 14%; further: read at 38.3 µM for the half of the compounds with a filed dose; 0% is about no effect
* marks the source's active call; other numbers are inactive results; ? = inconclusive; . = no result shown; [ ] = dose if it differs, or a comment.

SMILES	Lassa entry inh	FMDV inh	HCV inhibitor	Shiga inhibitor	Marburg entry inh	CHX counter
O=C(CSc1nc(C2CC2)nc2ccccc12)Nc1ccccc1N1CCOCC1	.	25.1µM*	?	13.0	.	-2.4
Cc1ccc(NCc2ccc(Cl)nc2)c(NCc2ccc(Cl)nc2)c1	-20.2%[46.1 µM]	-21.1%	-4.2%	19.9	-14.6%[46.1 µM]	11.7
O=C(COc1ccccc1Cl)N1CCc2ccccc21	-0.3%	20.1%	-18.1%	100.6*	?	41.2*
Cc1ccc(CSc2oc(-c3ccco3)nc2S(=O)(=O)c2ccc(Br)cc2)cc1	17.9%[46.1 µM]	-14.2%	.	.	-2.5%[46.1 µM]	.
CCN(Cc1ccccc1)C(=O)COC(=O)c1c(C)nsc1NC	.	?	11.2µM*	.	.	.
CC(C)(C)n1cnc2cc(NS(=O)(=O)c3ccccc3)ccc21	-12.6%	-22.7%	-1.5%	23.9	-9.4%	18.2*
CCC1NC(C(=O)O)Cc2c1[nH]c1ccccc21 (centres undefined)	.	-3.3%	-13.2%	.	.	.
O=C(Nc1ccc(-n2cnnn2)cc1)C(c1ccccc1)c1ccccc1	18.4%[46.1 µM]	5.7%	-9.3%	11.2	10.8%[46.1 µM]	-2.2
O=c1c(-c2ccc(O)cc2)coc2cc(OC3OC(CO)C(O)C(O)C3O)cc(O)c12 (centres undefined)	?	62.9%	4.1%[8.37 µM]	67.6*	?	22.0*
Nc1nc2c(s1)CCc1ccccc1-2	.	19.4%	4.5%	37.9*	.	20.9*
CCOc1ccc(C(=O)Nc2ccc(C(=O)N3CCOCC3)cc2)c(OCC)c1	1.1%	-6.7%	14.1µM*	-23.6	-18.2%	-2.5
COC(=O)C1=C(Nc2ccccc2NC(=O)CCCC(=O)O)CSC1	?	9.3%	8.9%	29.3	-9.7%[46.1 µM]	13.5*
Cc1ccc(NC(=O)Cn2cc(C(=O)c3cccs3)c3ccccc32)cc1C	?	-6.6%	.	.	11.2µM*	.
CN1CCN(C(=O)c2cnn3c(C(F)(F)F)cc(-c4cccs4)nc23)CC1	7.3%	-13.9%	19.8%	-9.2	4.8%	-3.1
C=C(C)C(O)COc1c2occc2c(OC)c2ccc(=O)oc12 (centres undefined)	.	24.5%	-11.9%	.	.	.
O=C(COc1ccc(F)cc1Br)NCc1ccccn1	10.9%	48.3%	-0.1%	61.4*	2.9%	48.5*
CC(=O)c1[nH]c(C)c(C(=O)NCCc2ccc(C)cc2)c1C	-11.8%[46.1 µM]	-5.6%	.	.	.	.
O=C(Cn1cnc2ccccc2c1=O)NC1CCCc2ccccc21 (centres undefined)	7.3%	-0.4%	12.9%	-24.0	-23.7%	-13.1
COc1ccc(CNC(=O)C2(CC3CC(c4ccccc4)=NO3)CCN(C(=O)CCCCCBr)CC2)cc1 (centres undefined)	.	5.5%	11.4%	.	.	.
Nn1cnnc1N/N=C/c1ccc(Cl)cc1Cl	?	19.5%	?	16.0	?	11.6*
c1cc2c(cc1CNc1ccc(N3CCOCC3)cc1)OCO2	.	25.8%	.	.	.	.
Cc1ccccc1C(=O)Nn1cnc2ccccc2c1=O	?	53.0%	18.6%	49.6*	-0.2%[46.1 µM]	32.7*
O=C(NCC1CCCO1)c1cc2c([nH]c3ccccc32)c(-c2cccc(Cl)c2)n1 (centres undefined)	.	?	1.26µM*	12.1	.	-0.1
CCOC(=O)/C(C(=O)Nc1ccccc1Cl)=C1/NC(C)(C)Cc2ccccc21	-32.3%	-16.8%	?	8.9	?	-1.4
C[C@H](CO)N1C[C@H](C)[C@@H](CN(C)C(=O)Nc2ccc(C(F)(F)F)cc2)Oc2c(NS(=O)(=O)c3cccs3)cccc2C1=O	.	66.1%	0.0%	.	.	.
SMILES	Lassa entry inh	FMDV inh	HCV inhibitor	Shiga inhibitor	Marburg entry inh	CHX counter
O=C(O)c1cccc(COCC(F)(F)C(F)F)c1	20.0%	15.4%	12.6%	33.4	3.4%	13.8
CCOc1cc(-c2ccc(OC(=O)c3ccc(C)cc3)c(OC)c2)cc(=O)c2c(C)oc(C)c12	6.0%[46.1 µM]	25.1µM*	.	.	20.8%[46.1 µM]	.
Cc1ccc(NC(=O)[C@@H]2CCC(=O)N2C2OC(=O)c3ccccc32)cc1Cl (some centres undefined)	.	18.8%	-20.1%	-0.5	.	-3.1
COc1ccc(/C(C)=N/OCC(=O)N2CC3(C)CC2CC(C)(C)C3)cc1 (centres undefined)	?	-3.6%	-14.2%	-1.6	11.5%	-5.1
Cc1cc(N2C(=O)C3C4C=CC(C4)C3C2=O)ccc1NC(=O)c1cccs1 (centres undefined)	21.3%	-19.5%	-6.2%	-10.3	?	-3.2
Cc1cccc(NC(=O)CCS(=O)(=O)c2ccccc2)c1	.	54.6%	19.2%	47.3*	.	30.2*
CCC1CCCCN1C(=O)CSc1n[nH]c(N)n1 (centres undefined)	0.0%[46.1 µM]	-1.6%	2.4%	.	3.0%[46.1 µM]	.

Screens deposited in PubChem by National Center for Advancing Translational Sciences (NCATS).
